From PubChem
Rows were chosen to be rich in hits. Some 1.4% of all compounds tested hit in one or more screens of this group.
3CLpro inhibitor: SARS-CoV 3CLpro protease inhibitors, primary screen, biochemical, quenched FRET; Replicase polyprotein 1ab (Severe acute respiratory syndrome coronavirus), P0C6X7; recombinant SARS-CoV 3CLpro, quenched FRET peptide cleavage; inhibition, % at 6 µM; actives 0.14% (n = 290,000); AID 1706, 2009; in the data active = inhibition above about 12%
PrPC surface inh: inhibitors of human cell surface prion protein PrPC, primary screen, cell-based, TR-FRET. Major prion protein (Homo sapiens), P04156. TR-FRET read-out. inhibition, % at 13.8 µM. actives 0.43% (n = 370,000); in the data active = inhibition above about 24%; also: 0% = median of the test wells and 100% = reference compound wells
PrP 5UTR inh: inhibition of PrP 5' UTR reporter expression | actives 0.35% (n = 340,000) | cell-based PrP 5' UTR mRNA reporter, plate reader | AID 488862, 2010 | inhibition, % (no concentration beside the values); in the data active = inhibition above about 52%; also: 0 = median of the neutral control wells
BJeLR viability: MLPCN primary cell-based screen for lethality selective to Ras in HRASV12 cells; AID 1554, 2009; inhibition, % (test concentration not listed); actives 0.17% (n = 300,000); BJeLR (HRASV12) viability, CellTiter-Glo ATP luminescence, 48 h; in the data active = inhibition above about 50%
RecA splice inh: Mtb RecA intein splicing inhibitors, primary screen, biochemical, fluorescence, HTS | cell-free RecA intein splicing | Protein RecA (Mycobacterium tuberculosis (strain ATCC 25618 / H37Rv)), P9WHJ3 | actives 0.75% (n = 290,000) | AID 2221, 2009 | inhibition, % (no concentration beside the values); in the data active = inhibition above about 30%;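 also: 0% = vehicle wells and 100% = reference inhibitor control wells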
Target sequence (P9WHJ3 whole entry, looked up, canonical isoform): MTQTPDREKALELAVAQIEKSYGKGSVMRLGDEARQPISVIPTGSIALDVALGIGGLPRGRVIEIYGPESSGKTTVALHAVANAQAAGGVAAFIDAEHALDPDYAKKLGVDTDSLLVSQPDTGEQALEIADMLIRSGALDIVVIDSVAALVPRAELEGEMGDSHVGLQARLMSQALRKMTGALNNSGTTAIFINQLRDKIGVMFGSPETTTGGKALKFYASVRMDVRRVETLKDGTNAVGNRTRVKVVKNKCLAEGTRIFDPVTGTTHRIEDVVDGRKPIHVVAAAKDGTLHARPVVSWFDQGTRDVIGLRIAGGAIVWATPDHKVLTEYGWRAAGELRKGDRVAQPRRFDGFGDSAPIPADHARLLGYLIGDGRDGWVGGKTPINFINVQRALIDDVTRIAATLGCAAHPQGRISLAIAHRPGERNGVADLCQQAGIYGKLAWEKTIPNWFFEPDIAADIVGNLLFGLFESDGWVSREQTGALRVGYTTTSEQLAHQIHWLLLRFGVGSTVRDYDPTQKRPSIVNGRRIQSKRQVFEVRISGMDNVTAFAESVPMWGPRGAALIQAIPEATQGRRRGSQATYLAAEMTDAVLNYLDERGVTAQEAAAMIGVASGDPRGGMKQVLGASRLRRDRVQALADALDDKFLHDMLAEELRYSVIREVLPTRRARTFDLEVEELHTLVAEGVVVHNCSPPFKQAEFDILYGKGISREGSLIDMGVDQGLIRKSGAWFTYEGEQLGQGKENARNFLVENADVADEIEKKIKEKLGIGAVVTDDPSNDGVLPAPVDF
Mtb hypoxia inh: PubChem AID 1159583; fluorescence inhibition, % (test concentration not listed); actives 0.1% (n = 300,000); M. tuberculosis hypoxia-regulated fluorescent reporter, fluorescence; in the data active = fluorescence inhibition mostly above about 23%, no sharp cut-off; inactive = mostly below about 17%
An asterisk follows results filed as active; . = no result given.

SMILES	3CLpro inhibitor	PrPC surface inh	PrP 5UTR inh	BJeLR viability	RecA splice inh	Mtb hypoxia inh
COC(=O)c1c(C)oc2ccc(N(C(=O)c3ccncc3)S(=O)(=O)c3ccc4ccccc4c3)cc12	0	9	-22	4	38*	10
Cc1ccc(S(=O)(=O)NN=Cc2c(F)cccc2Cl)cc1	.	.	.	.	.	-2
CC(=O)NS(=O)(=O)c1ccc(Nc2ccc([N+](=O)[O-])c3nonc23)cc1	-2	-51	-4	10	9	38*
CCOC(=O)c1nn(-c2ccc(C)c(C)c2)c(=O)c2c(N)scc12	0	-21	-11	8	.	9
CC(C)NC(=O)N(C)CC1Oc2c(NC(=O)C3CCCCC3)cccc2C(=O)N(C(C)CO)CC1C (stereo not given)	.	.	.	.	.	4
COCc1[nH]nc2c1C(c1ccc(OC)cc1)C(C#N)=C(N)O2 (stereo not given)	3	-2	-14	13	58*	-4
CCN(CC)c1ccc(/C=N/NC(=O)c2ccco2)c(O)c1	-1	23	-43	58*	-95	.
COc1cc(C=NS(=O)(=O)CCc2ccccc2)cc(OC)c1O	.	.	.	.	.	2
CCOC(=O)N1CCC2(CC1)C(C#N)=C(N)Oc1n[nH]c(CSc3ccc(C)cc3)c12	5	2	-32	0	51*	.
O=C(/C=C/c1cc(Br)ccc1F)Nc1cccnc1	-2	-6	-16	-3	1	-7
COc1ccc(OC)c(C=NNC(=O)c2ccc(=O)[nH]n2)c1	.	.	.	.	.	0
C[C@@H]1C[C@H]2OC(=O)C3(CO3)[C@H]2[C@H](O)[C@]2(C)C(=O)C3OC3[C@@H]12 (stereo not given in full)	.	.	.	73*	18	.
C=C1C(=O)C=C2CN(C(=O)c3ccccc3)[C@@](Cc3ccc(F)cc3)(C(=O)OC)[C@@H]12	5	.	-24	107*	22	.
COc1ccc(/C=N/Nc2cc(C)nc(-n3nc(C)cc3C)n2)cc1	-3	2	-18	-1	-2	.
O=C1C2C(c3ccc(F)cc3)N3C(=O)N(c4cccc(Br)c4)C(=O)[C@@]3(Cc3ccccc3)C2C(=O)N1C1CCCCC1 (stereo not given in full)	.	.	.	.	.	1
CCCc1c(-c2ccc(O)cc2)nn(-c2ccc(O)cc2)c1-c1ccc(O)cc1	.	.	-11	5	51*	.
O=c1[nH]cc(N=Cc2cc([N+](=O)[O-])ccc2O)c(=O)[nH]1	0	.	.	7	50*	.
C=C1CSc2nc(=O)c3c4c(sc3n21)CCCC4	2	-2	-9	3	-2	14
COc1ccc(C=NNC(=O)Cc2cccs2)cc1	.	.	.	.	.	-4
COc1cccc(C2=NOC(C(=O)Nc3cc(OC)c(OC)c(OC)c3)C2)c1 (stereo not given)	-3	-3	-9	2	3	10
CC(C)CC(CN1C(=O)C(=O)NCC1CC(C)C)NC(=O)Cc1ccccc1 (stereo not given)	.	.	.	.	.	2
Oc1c(CN2CCc3ccccc3C2)cc(Cl)c2cccnc12	2	.	22	65*	13	1
CCOC(=O)/C(=C\c1ccccc1)C(=O)c1cc(C(C)=O)c(Nc2ccccc2)s1	-3	-8	-44	6	7	6
Oc1ccc(C=Nc2ccc3ncccc3c2)c(O)c1	3	.	.	0	53*	.
c1ccc(N2CCN(c3nc4cc5c(cc4s3)OCCO5)CC2)cc1	5	1	-97	7	4	19
SMILES	3CLpro inhibitor	PrPC surface inh	PrP 5UTR inh	BJeLR viability	RecA splice inh	Mtb hypoxia inh
O=C(CCCN1C(=O)/C(=C\c2cccs2)SC1=S)Nc1ccc(O)cc1C(=O)O	3	-8	-24	-11	32*	-4
CC(C)(C)c1cc(NC(=O)CCl)n(-c2ccccc2)n1	3	0	-4	0	38*	24
Cc1sc2ncnc(N/N=C/c3ccccc3O)c2c1C	3	-1	41	81*	-5	.
Cc1[nH]n(C(N)=S)c(=O)c1C(c1ccccc1)C(C#N)C#N (stereo not given)	-2	1	-9	-4	43*	.
N/C(=N\OC(=O)c1ccccc1[N+](=O)[O-])c1cccnc1	2	-18	-29	1	-1	.
CC(C)(C)c1ccc(OCc2cnc(Cl)s2)cc1	2	-3	-19	13	9	39*
O=C(O)c1ccc(NC(=S)NC(=O)C(c2ccccc2)c2ccccc2)cc1	2	12	-12	3	1	1
CC(=O)c1ccc(NC(=O)N2CCc3ccccc3C2)cc1	0	5	-39	105*	1	8
O=C(N/N=C/c1cccs1)c1cc(-c2ccncc2)nc2ccccc12	-2	-4	-1	56*	7	.
CCN(CC)c1ccc(C=Nn2c(=S)[nH]nc(C)c2=O)cc1	.	.	.	.	.	4
COc1ccc(NC2=NC(=S)N(c3ccccc3C)C23CCCCC3)cc1	0	9	-14	-1	3	-4
O=S(=O)(c1ccc(F)cc1)N1CCN(S(=O)(=O)c2ccc3c(c2)OCCO3)CC1	.	-4	-5	.	.	16
CCOC(=O)CSCC(=O)N1N=C(c2cccs2)CC1c1ccc(F)cc1 (stereo not given)	1	0	-21	0	32*	8
Cc1ccc(C2(C)NC(=O)N(CC(=O)N3c4ccccc4NC(=O)CC3C)C2=O)cc1 (stereo not given)	.	3	0	.	.	13*
CC(=O)Oc1cc2c(cc1Cl)C1(CC(c3ccccc3Cl)O2)CC(C)(C)NC(=S)N1 (stereo not given)	3	-2	-11	-1	45*	.
O=C(Oc1cccc(-n2cnnn2)c1)c1ccco1	6	-5	-23	0	43*	.
O=C(COC(=O)c1ccccn1)NCc1cccc(Cl)c1	.	-6	-16	.	.	2
C#CCOc1ccc(C2C3=C(COC3=O)Nc3cc4c(cc32)OCO4)cc1OC (stereo not given)	3	7	16	61*	-1	-2
C=COC(=O)CSc1snc(SCC(=O)OC)c1C#N	2	6	-15	-6	33*	.
O=C(CCCN1C(=O)/C(=C/c2ccccc2)SC1=S)Nc1ccc(C(=O)O)c(O)c1	5	-11	-31	2	38*	.
CNC(=O)c1nnsc1S(=O)c1ccc(Cl)cc1 (stereo not given)	5	10	-8	23	40*	20
O=C1c2ccccc2-c2nnc(-c3ccc(O)cc3)cc21	-7	-7	-92	-4	49*	5
